Bioassay records: PubChem, NMMLSC
RGS8-Gao: modulates binding of RGS8 to human Galphao. P09471. multiplexed bead flow cytometry; actives lie on both sides. response (percent of control binding), % at 10 µM. actives 0.34% (n = 220,000). AID 1423; in the data active means response below about 60% or above about 140%; inactive means in between;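 further: Galphao activated as the GDP aluminium fluoride complex binding bead-coupled RGS8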
Target sequence (P09471 whole entry, looked up): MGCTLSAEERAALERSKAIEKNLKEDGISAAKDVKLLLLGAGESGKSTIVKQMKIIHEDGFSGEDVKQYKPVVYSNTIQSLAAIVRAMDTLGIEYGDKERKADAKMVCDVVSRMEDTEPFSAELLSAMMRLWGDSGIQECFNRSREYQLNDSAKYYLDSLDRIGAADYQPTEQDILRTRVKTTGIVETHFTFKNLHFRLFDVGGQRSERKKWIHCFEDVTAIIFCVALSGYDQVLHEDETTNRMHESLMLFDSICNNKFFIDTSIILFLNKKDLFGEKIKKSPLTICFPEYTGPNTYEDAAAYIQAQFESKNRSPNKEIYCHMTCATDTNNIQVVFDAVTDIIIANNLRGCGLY
RGS4-Gao reg: modulates binding of RGS4 to human Galphao. P09471. Multiplexed bead flow cytometry; actives lie on both sides. binding response (% of control), % at 10 µM. actives 0.33% (n = 220,000); in the data active means binding response below about 49% or above about 150%; inactive means in between;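 further: fluorescent Galphao activated with aluminum fluoride binding bead-coupled RGS4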
GSH fluor: GSH bead compound fluorescence profile. GSH beads flow cytometry, compound fluorescence 488/530 nm; stronger effect = higher value. fluorescence (KMESF) at 10 µM. actives 0.25% (n = 190,000). AID 1776; in the data active means fluorescence above about 89;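 further: glutathione beads carrying GST-tagged Bcl family fusion proteins plus one bare bead set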
Avidin bead fluor: compound fluoresces at 488/530 nm on avidin beads | AID 1775 | actives 0.38% (n = 220,000) | fluorescence (KMESF) at 10 µM | compound fluorescence 488/530 nm, flow cytometry; stronger effect = higher value; in the data active means fluorescence above about 47
RGS7-Gao: human RGS7-Galphao interaction regulation | Multiplexed bead flow cytometry, RGS7-Galphao binding; actives lie on both sides | P09471 | binding response (% of control), % at 10 µM | actives 0.35% (n = 220,000); in the data active means binding response below about 49% or above about 150%; inconclusive means no clear call, values can overlap the other calls; inactive means in between;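 further: fluorescent Galphao held in activated GDP-AlF4 state binding bead-coupled RGS7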
RGS16-Gao: RGS16-Galphao interaction regulator (human) | bead-based flow cytometry RGS16-Galphao binding, fluorescence; actives lie on both sides | O15492+P09471 | AID 1441 | binding response (% of control), % at 10 µM | actives 0.38% (n = 220,000);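 further: Galphao activated by GDP with aluminum fluoride before binding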
RGS4-Gao HTS: RGS4-Galphao interaction regulator (human); RGS4–Galpha-o binding response, % at 10 µM; shares compounds with RGS16-Gao; AID 1504; multiplexed bead flow cytometry, RGS–Galpha-o binding; actives 99% (n = 1,600);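 further: fluorescently labeled Galpha-o bound to GDP with aluminium fluoride binding biotinylated RGS beads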
Avidin counter: biotin-avidin bead binding disruption counter-screen; 1,700 tested, under 10 active; inhibition, % at 10 µM; AID 1783; streptavidin beads, fluorescein-biotin binding, flow cytometry; shares compounds with RGS16-Gao;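 active means inhibition above 50%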;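 further: median green fluorescence of gated singlet beads compared with DMSO control wells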
RGS8-Gao confirm: RGS8-Galphao interaction regulation, single point confirmation; shares compounds with RGS16-Gao; bead-based flow cytometry RGS8-Galphao binding, fluorescence; actives lie on both sides; binding response (% of control), % at 10 µM; actives 3% (n = 1,700); in the data active means binding response below about 72% or above about 130%; inactive means in between;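 further: Galphao activated as GDP AlF4 complex before binding bead RGS8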
RGS7-Gao single: RGS7-Galphao interaction regulation, single point confirmation; response (percent of control binding), % at 10 µM; shares compounds with RGS16-Gao; actives 7.8% (n = 1,700); bead-based flow cytometry RGS7-Galphao binding; actives lie on both sides; in the data active means response below about 75% or above about 130%; inactive means in between;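 further: fluorescent Galphao activated with GDP and aluminum fluoride binding bead-coupled RGS7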
RGS16-Gao single: RGS16-Galphao interaction regulation, single point confirmation; actives 4% (n = 1,700); bead-based flow cytometry, RGS16-Galphao binding; actives lie on both sides; shares compounds with RGS16-Gao; response (% of control binding), % at 10 µM; in the data active means response below about 74% or above about 130%; inactive means in between;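 further: Galphao activated as the GDP aluminium fluoride complex binding bead-coupled RGS16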
RGS4-Gao single: confirmation of regulators of human RGS4-Galphao interaction; binding response (% of control), % at 10 µM; RGS4-Galphao binding, multiplexed bead flow cytometry; actives lie on both sides; actives 4% (n = 1,700); shares compounds with RGS16-Gao; in the data active means binding response below about 74% or above about 130%; inactive means in between
RGS19-Gao single: confirmation of regulators of human RGS19-Galphao interaction. shares compounds with RGS16-Gao. bead-based flow cytometry RGS19-Galphao binding; actives lie on both sides. response (percent of control binding), % at 10 µM. AID 1841. actives 5% (n = 1,700); in the data active means response below about 50% or above about 160%; inactive means in between
Of the large screens only hits and unclear results are named; the others gave an inactive call (follow-up assays come after a bar, where shown); [ ] = dose if it differs, or a comment. Rows were chosen to be rich in hits. Some 1.2% of all compounds tested hit in one or more screens of this group. Unless noted, how the calls were made is not given here.

O=C(O)CCNS(=O)(=O)c1ccc2ccccc2c1	none
CSc1nc(N)nc(C2CC2)n1	RGS7-Gao inconclusive (no result: GSH fluor) | Avidin counter inactive | RGS8-Gao confirm inactive | RGS7-Gao single inactive | RGS16-Gao single inactive | RGS4-Gao single inactive | RGS19-Gao single inactive
Cc1nc2ccccc2nc1OCC(=O)Nc1cc(C(F)(F)F)ccc1N1CCOCC1	none
C=CCNC(=O)COc1cc(C)cc(C)c1C	RGS7-Gao inconclusive
CC(C)N1CCN(Cc2cccn2-c2nccs2)CC1CCO (stereo not drawn)	Avidin bead fluor 56, RGS7-Gao 191.6[activator] | RGS4-Gao HTS 115.0 | Avidin counter inactive | RGS8-Gao confirm inactive | RGS7-Gao single inactive | RGS16-Gao single inactive | RGS4-Gao single inactive | RGS19-Gao single inactive
Cc1ccccc1/C=C/c1nc2ccccc2c(=O)[nH]1	RGS8-Gao 42, RGS4-Gao reg 7.3, RGS7-Gao inconclusive, RGS16-Gao 14 (no result: GSH fluor) | Avidin counter inactive | RGS8-Gao confirm inactive | RGS7-Gao single inactive | RGS16-Gao single inactive | RGS4-Gao single inactive | RGS19-Gao single inactive
O=C(CN1CCc2ccccc21)NC(=O)NCc1ccccc1	none
C=CCN1C(=O)C2(NC(=O)c3ccccc3N2)c2ccccc21 (stereo not drawn)	Avidin bead fluor 164, RGS7-Gao 270.1[activator] | RGS4-Gao HTS 123.1 | Avidin counter inactive | RGS8-Gao confirm inactive | RGS7-Gao single inactive | RGS16-Gao single inactive | RGS4-Gao single inactive | RGS19-Gao single inactive
Cc1ccc2c(c1)cc(CN(Cc1ccco1)C(=O)COc1ccccc1)c1nnnn12	Avidin bead fluor 102, RGS7-Gao 159[activator] | RGS4-Gao HTS 126 | Avidin counter inactive | RGS8-Gao confirm inactive | RGS7-Gao single inactive | RGS16-Gao single inactive | RGS4-Gao single inactive | RGS19-Gao single inactive
O=C(Nc1cccc(F)c1)C1CCN(C(=O)c2ccc(Cl)cc2)CC1	RGS16-Gao 18.0 | RGS4-Gao HTS 74.5 | Avidin counter inactive | RGS8-Gao confirm inactive | RGS7-Gao single inactive | RGS16-Gao single inactive | RGS4-Gao single inactive | RGS19-Gao single inactive
COc1ccc(C(=O)OCn2nnc3ccccc3c2=O)cc1	none
CN1CCN(C(=O)C2=C[C@@H](c3ccccc3)C[C@@H](OCCCCO)O2)CC1	none
COc1ccc(NC(=S)Nc2ccccc2)c(OC)c1	none
O=C(O)c1cc(S(=O)(=O)N2CCOCC2)ccc1N1CCOCC1	none
C[C@H](NC(=O)c1nc[nH]c1C(=O)NCc1ccccc1)C(=O)OC(C)(C)C	RGS8-Gao 42, RGS4-Gao reg 39, RGS7-Gao 26 | Avidin counter inactive | RGS8-Gao confirm inactive | RGS7-Gao single inactive | RGS16-Gao single inactive | RGS4-Gao single inactive | RGS19-Gao single inactive
CCC(C)NS(=O)(=O)c1ccc(OCC(=O)Nc2ccc3c(c2)OCO3)cc1 (stereo not drawn)	none
CC(=O)N1C(Nc2ccc(Cl)cc2)CCN1c1ccccc1 (stereo not drawn)	none (no result: RGS8-Gao, RGS4-Gao reg, Avidin bead fluor, RGS7-Gao, RGS16-Gao) | Avidin counter inactive | RGS8-Gao confirm inactive | RGS7-Gao single inactive | RGS16-Gao single inactive | RGS4-Gao single inactive | RGS19-Gao single inactive
Cc1nc2sc(C(c3ccccc3)N3CCN(C(=O)c4ccco4)CC3)c(O)n2n1 (stereo not drawn)	none
